PubChem BioAssay (NCI)
Compounds without any hit were thinned out: in the full panel of roughly 83,000, 20% have a hit.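 A percent growth of 40 corresponds to 60% growth inhibition; 0 means no net growth; -100 means all cells died. Active threshold: below 10.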 Calls of active or inactive are those of the source.

test system: UO-31 renal; assay: NCI-60 one-dose screen, 48 h (100 = growth as untreated, 0 = no growth, -100 = all killed); conditions: 10 µM unless noted

**Q.** How did the growth turn out when `O=C(Nc1ccc(Cl)cc1)Nc1ccc(Cl)c(Cl)c1` was run?
**A.** 9.73% (active)

**Q.** For `CC(C)Cc1ccc(C(C)C(=O)NCc2ccc(Cn3c(=O)sn(-c4ccc(Cl)cc4)c3=O)cc2)cc1` (stereo not given), which growth is on record?
**A.** 65.4% (inactive)

**Q.** With `COc1ccc(/C=N/NC(=O)c2cccc3cc[nH]c23)cc1O` as the molecule, how does the growth read?
**A.** 60.4% (inactive)

**Q.** With `COc1cc(NCC(O)CN(CC(C)C)C2CCCC2)c2ncccc2c1` (stereo not given) as the molecule, how does the growth read?
**A.** 71.7% (inactive)

**Q.** For `COc1cccc(CCC(=O)c2cc3c(N)c(C(=O)Nc4ccccc4)sc3nc2C)c1`, which growth is on record?
**A.** 34.8% (inactive)

**Q.** `CN1CCN(CCCNc2nccc(-c3c(-c4ccc(F)c(O)c4)nc4sccn34)n2)S1(=O)=O` was tested. Which growth did it give?
**A.** 110% (inactive)

**Q.** `COc1ccccc1Nc1cc(O)c2c(=O)cc(-c3ccccc3)oc2c1` was tested. Which growth did it give?
**A.** 46.6% (inactive)

**Q.** Which growth does the source give for `C[C@@H]1CN(Cc2ccc(/C=C/c3n[nH]c4ccc5nc(-c6cn[nH]c6C(F)(F)F)c6c(c5c34)CCCC6)cc2)C[C@H](C)O1` here?
**A.** 4.93% (active)

**Q.** For `COc1ccc(-c2ncc(-c3ccccc3)[nH]2)cc1OC`, which growth is on record?
**A.** 109% (inactive)

**Q.** For `CCOC(=O)c1ccc(Nc2ccnc(SCC(=O)c3ccc(C#N)cc3)n2)cc1`, which growth is on record?
**A.** 48% (inactive)

**Q.** For `CCCCCCCCCCCCCCCCCCOc1ccccc1N`, which growth is on record?
**A.** -37% (active)

**Q.** With `COc1ccc(C2CC(c3cccc(Nc4ccncc4)c3)=NN2c2ccc(Cl)cc2)cc1` (stereo not given) as the molecule, how does the growth read?
**A.** 47.6% (inactive)

**Q.** How did the growth turn out when `O=C(Nc1ccccc1)Oc1ccccc1-c1ccccc1` was run?
**A.** 57.7% (inactive)

**Q.** For `Clc1ccc(C2CC(c3cccc(Nc4ccncc4)c3)=NN2c2ccc(Cl)cc2)cc1` (stereo not given), which growth is on record?
**A.** 4.62% (active)

**Q.** Which growth does the source give for `Clc1ccc(N2N=C(c3cccc(Nc4ccncc4)c3)CC2c2ccc(Br)cc2)cc1` (stereo not given) here?
**A.** 43.2% (inactive)
